# Laboratory results reported in PubChem BioAssay (NCI).
# About 83,000 compounds went through this panel and 20% of them were active in at least one assay; those are over-represented in the sample as a whole.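 For each line, cells grew in 96-well plates with the test compound present at a single concentration for 48 hours.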 A number with no mark means an inactive call. Activity calls are given as the source filed them. The calls were made as follows: active = growth percent below 10; inactive = the rest.
# System: HCT-116 colon
# Experiment: NCI-60 one-dose screen, 48 h (100 = growth as untreated, 0 = no growth, -100 = all killed)
# Conditions: 10 µM unless noted
row,Compound,growth
1,CN1C(=O)/C(=C\c2nc([P+](c3ccccc3)(c3ccccc3)c3ccccc3)c(N3CCOCC3)o2)SC1=S,65.4%
2,COc1ccc2c(c1)c(-c1nc(-c3c[nH]c4ccncc34)cs1)cn2C,-88.3% (active)
3,COc1ccc(C(=O)c2cc3c(N)c(C(=O)Nc4ccc(C)cc4)sc3nc2C)cc1,16.2%
4,COc1cc2nc3cc([N+](=O)[O-])ccc3c(NCCNCC(C)O)c2cc1OC (stereo not given),-18.8% (active)
5,Cc1sc2nc(NCCc3c[nH]c4ccc(Cl)cc34)[nH]c(=O)c2c1C,24.5%
6,CC/C(=C(/c1ccc(Cl)cc1)c1ccc(OCCN(C)C)cc1)c1ccc(Cl)cc1,56.7%
7,CNC(=O)c1[nH]cc(-c2ccc(OC)cc2)c1-c1cc(OC)c2c(c1OC)OCO2,95.6%
8,C=CCc1c(O)c(C(=O)/C=C/c2ccccc2)c(OC)c2ccoc12,22.9%
9,COc1ccc(-c2cc(-c3ccc(Cl)cc3)c(C#N)c(=O)n2Cc2ccc(C(=O)Nc3ccccc3N)cc2)cc1,69.2%
10,COc1ccc(/C=C/C(=O)c2cccc(OCCCCOc3cccc(C(=O)/C=C/c4ccc(OC)c(OC)c4)c3)c2)cc1OC,58.6%
11,CCOC(=O)c1ccc(NC(=O)c2nc(-c3cc(OC)c(OC)c(OC)c3)n(-c3ccc(Cl)cc3)n2)cc1,87.8%
12,Cc1ccc(CNc2ccc3nc(CCC4CCCCC4)[nH]c3c2)cc1,16.3%
13,CC(=O)c1c(C)nc(SCC(=O)Nc2cccc(O)c2)n1-c1ccc(Cl)cc1,94.8%
14,Cc1ccc2c(c1)=C/C(=C\c1cc(-c3ccccc3)oc1O)C(=O)N=2,93.1%
15,O=C(CSc1nnc(-c2cnccn2)n1-c1ccccc1)c1ccc(Cl)cc1,95.4%
16,CCC(=C(c1ccc(OCCN2CCCCC2)cc1)c1ccc(OCCN2CCCCC2)cc1)c1ccc(Cl)cc1,-91.1% (active)
17,O=C(Nc1ccc(Oc2cccc(Cl)c2)c(Cl)c1)c1cnccn1,20.9%
18,CCCNc1nc2ccccc2c2c1S(=O)(=O)c1ccc(Cl)cc1C2=O,5.94% (active)
19,C=CCOC(=O)Nc1cccn([C@H](Cc2ccccc2)C(=O)NCCC(C)C)c1=O,109%
20,N#Cc1c(-c2ccc(Cl)cc2)nc(NN2C(=O)c3ccccc3C2=O)nc1N1CCOCC1,99.5%

row,Compound,growth
1,N#Cc1nc(-c2ccc(F)cc2)oc1S(=O)(=O)N1CCCCC1,-19.4% (active)
2,COc1ccc2cc1Oc1ccc(cc1)C[C@H]1c3c(cc4c(c3Oc3cc5c(cc3OC)CCN(C)[C@@H]5C2)OCO4)CCN1C,19.2%
3,C=C1C(=O)O[C@H]2[C@H]1CC/C(COC(=O)/C=C\C(=O)NCc1ccc(Cn3c(=O)sn(CCI)c3=O)cc1)=C\CC[C@@]1(C)O[C@@H]21,19%
4,CCOC(=O)c1c(NC(=O)c2ccc(Cl)cc2)sc2c(CN(C)C)c(O)ccc12,70.7%
5,CSc1nc(N)c(NS(=O)(=O)c2ccc(C(C)=O)cc2)c(=O)[nH]1,92.7%
6,COc1cc2c(c(OC)c1OC)CCC(c1cccc(C(=O)Nc3cccc(Cl)c3)c1)O2 (stereo not given),74.2%
7,Cc1nc2sc(C(=O)Nc3cccc4ccccc34)c(N)c2cc1C(O)c1ccccc1 (stereo not given),8.89% (active)
8,COc1ccc(C(=O)N2c3ccccc3Sc3ccccc32)c(OC)c1,9.42% (active)
9,Cc1nc2sc(C(=O)Nc3ccc(Br)cc3)c(N)c2cc1C(O)c1ccccc1 (stereo not given),29.9%
10,CNc1nnc2n(-c3ccccc3)c(=O)c3cnn(-c4ccccc4)c3n12,77.7%
11,[O-]/[N+](=C\c1ccc(-n2cc(Cc3ccccc3Cc3cn(-c4ccc(/C=[N+](/[O-])c5ccccc5)cc4)nn3)nn2)cc1)c1ccccc1,91.2%
12,COc1ccc(/C=N\Nc2nc(SCCC(C)C)nc(-c3ccc(OC)cc3)c2C#N)cc1,21.1%
13,COC1/C=C/OC2(C)Oc3c(C)c(O)c4c(O)c(c(/C=N/Nc5ccc([N+](=O)[O-])cc5[N+](=O)[O-])c(O)c4c3C2=O)NC(=O)C(C)=C/C=C/C(C)C(O)C(C)C(O)C(C)C(OC(C)=O)C1C (stereo not given),-46.7% (active)
14,COc1cc(OC)c(NC(=O)c2cc3ccccc3cc2O)cc1Cl,18.1%
15,CC(C)(C)[Si](C)(C)OC1[C@@H](CNC(=O)NC(=O)NC(N)=O)O[C@@H](n2cnc3c(NC(=O)Nc4ccccc4)ncnc32)[C@H]1O[Si](C)(C)C(C)(C)C (stereo not given in full),20.5%
16,COc1ccc(C/C(C)=C(\c2ccc(Cl)cc2)c2ccc(OCCN3CCCCC3)cc2)cc1,100%
17,Cc1ccc(C(=O)c2ccc(CC(=O)N/N=C/c3ccccc3O)n2C)cc1,92.1%
18,CCO/C=N/C1=C(C#N)C(c2ccc(Cl)cc2)c2sc3c(F)cccc3c2O1 (stereo not given),54.2%
19,CCCCNC(=O)Oc1ccc(/C(=C(/C)Cc2ccc(OC)cc2)c2ccc(OCCN(CC)CC)cc2)cc1,42.7%
20,COc1cc2oc(-c3cccc(NC(=O)c4ccccc4)c3)cc(=O)c2c(OC)c1OC,67.7%
